Screening results deposited in PubChem by several laboratories.
A selection: hits, their analogues and other compounds. The true share with any hit is near 2.3%.
Shn3 inh set2 = reduces Shn3 3'UTR luciferase signal in osteoblasts. Clone20 osteoblast Shn3 3'UTR firefly luciferase, 24 h. inhibition, % at 12.5 µM. hit rate 0.52% among 360,000. AID 588674;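 active means mean inhibition of at least 75% with every replicate also reaching 75%; inconclusive means mean inhibition at least 75% but some replicate below; inactive means mean inhibition below 75%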;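 further: 0% = median of neutral control wells and 100% = pilot-screen positive control compound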
aSyn UTR inh = 5' untranslated region of α-synuclein, MLPCN primary screen. alpha-synuclein 5'UTR reporter, inhibitor activity. inhibition, % (tested at 7.5 µM). hit rate 0.82% among 300,000; in the data active means inhibition above about 60%; inconclusive means no clear call, values can overlap the other calls;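 further: H4 neuroglioblastoma cells stably carrying SNCA 5'UTR luciferase fusion; 0% = DMSO wells and 100% = positive control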
H9c2 TAG inh = triacylglycerol accumulation inhibition. inhibition, % at 12.5 µM. hit rate 0.66% among 230,000. H9c2 cells, Nile Red lipid (TAG) fluorescence; cells loaded with 200 µM oleic acid;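 active means pattern-corrected inhibition of lipid staining of at least 50% with the nuclear-stain viability signal not falling by more than 50%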;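 further: 0% = DMSO wells and 100% = triacsin C control wells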
Jurkat NFkB inh = lowers PMA/ionomycin-induced NF-kB signal in Jurkat cells. PMA/ionomycin-induced NF-kB luciferase reporter, luminescence. inhibition, % at 4 µM. hit rate 0.53% among 330,000. AID 435003; in the data active means inhibition above about 50%
697 NFkB inh = lowers PMA/ionomycin-induced NF-kB signal in 697 B cells; 697 B-cell NF-kB luciferase reporter, 16 h; inhibition, % at 4 µM; hit rate 0.33% among 330,000; AID 435022; in the data active means inhibition above about 35%
Gli-Sufu antag = Gli-Sufu pathway antagonism | Sufu-KO-LIGHT fibroblasts, Gli luciferase reporter luminescence | inhibition, % at 5 µM | hit rate 0.74% among 340,000;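 active means inhibition above about 55%, limit read from the data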;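 further: 0% = DMSO-treated cells and 100% = wells with medium but no cells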
Starred values were filed as active, the others as inactive; ? = inconclusive; . = not tested or not shown.

SMILES	Shn3 inh set2	aSyn UTR inh	H9c2 TAG inh	Jurkat NFkB inh	697 NFkB inh	Gli-Sufu antag
CCOc1ccc(C(=O)O[C@H]2[C@H](Cc3ccccc3)NS(=O)(=O)[C@H]3C[C@@H]4C=C[C@]23O4)cc1	-12	.	18	2	7	-12
Cc1ccc2nc(-c3ccc(NC(=O)C(C)N4C(=O)c5ccccc5C4=O)cc3)sc2c1 (stereo not drawn)	-87	-102	.	-88	-105	-91
O=c1[nH]c(C(F)(F)F)nc2c1nc1n2CCC1	9	.	0	.	.	.
COc1ccc(-c2cc3nc4n(c(=O)c3s2)CCC4)cc1	41	?	.	-25	-117	24
N=c1n(Cc2ccccc2)c2ccccc2n1CC(O)COc1ccc(Cl)cc1Cl (stereo not drawn)	92*	90*	.	40	-13	56*
COc1ccc(Cc2[nH]n3c(=O)cc(C(C)C)nc3c2-c2ccccc2)cc1	60	72*	1	2	0	14
O=C(NC(=O)c1ccccc1)Nc1ccccc1	8	72*	.	-101	-193	.
O=C1C(NS(=O)(=O)c2cccs2)=C(N2CCN(c3cccc(Cl)c3)CC2)C(=O)c2ccccc21	6	-4	50*	-3	7	-50
CCOc1ccc2nc(NC(=O)Cc3cccs3)sc2c1	-31	-137	64*	-60	-57	-49
O=C1/C(=N\S(=O)(=O)c2cccs2)C([n+]2cccc(Cc3ccccc3)c2)=C([O-])c2ccccc21	.	85*	73*	32	-19	19
CC1=C(C(=O)Nc2ccc(CC(=O)NCc3ccccc3C)cc2)SCCO1	40	-34	.	10	-10	-43
O=C(N/N=C/c1sc(N2CCOCC2)nc1-c1ccccc1)c1cccc(S(=O)(=O)N2CCOCC2)c1	84	87*	7	11	-4	0
Cc1ccc(S(=O)(=O)N2CCCCC2)cc1NC(=O)Cn1ncc(Cl)c(Cl)c1=O	100*	.	48	15	-37	1
CC(=O)OCC(=O)C1(O)CCC2C3CCC4=CC(=O)C=CC4(C)C3(F)C(O)CC21C (stereo not drawn)	-16	.	34	.	.	14
CN(Cc1ccccc1)c1ccc(C(CC(N)=O)NC(=O)Cc2cccc3ccccc23)cc1[N+](=O)[O-] (stereo not drawn)	-9	20	-16	9	18	0
c1ccc(-n2nnc3c(N4CCOCC4)ncnc32)cc1	-3	75*	.	-99	-111	-36
CCCCOc1ccc(C(=O)N(Cc2ccccc2)C2CCS(=O)(=O)C2)cc1 (stereo not drawn)	5	0	5	-4	-15	-3
Cc1ccc2nc(-c3ccc(F)cc3)c(Cc3ccccc3C(F)(F)F)n2c1	-45	.	.	.	.	.
Cc1csc(SCCn2c(N3CCN(c4ccccc4)CC3)nc3c2c(=O)[nH]c(=O)n3C)n1	7	6	19	10	8	15
Cc1ccc(NC(=O)CSc2nnc(-c3ccncc3)o2)cc1	-21	13	.	6	11	0
CCc1c(C)c(C#N)c2nc3ccccc3n2c1Cl	.	105*	.	.	.	.
O=C(CN1C(=O)C2CCCCC2C1=O)NC1CCCc2ccccc21 (stereo not drawn)	?	.	-2	-2	-3	-4
COc1cc(OC)cc(C(=O)NCCn2ccc3ccccc32)c1	1	1	0	5	3	-7
CNS(=O)(=O)/C=C/c1ccccc1	8	6	-8	0	10	-7
Cc1nn(C(C)C(=O)NCc2ccco2)c(C)c1[N+](=O)[O-] (stereo not drawn)	5	4	-13	8	18	6
SMILES	Shn3 inh set2	aSyn UTR inh	H9c2 TAG inh	Jurkat NFkB inh	697 NFkB inh	Gli-Sufu antag
CCOC(=O)C1CCN(C(=O)c2c(C)oc3c2C(=O)c2ccccc2C3=O)CC1	1	72*	83	22	-2	43
CCOC(=O)c1sc(NC(=O)c2ccc(S(=O)(=O)N(C)C)cc2)cc1C	9	-21	.	-7	-46	12
CC(C)C[C@H]1CN=C(Nc2ccccc2)N1CC1CCC(C(C)(C)C)CC1 (stereo partly drawn)	-32	.	59*	42	-16	-18
Cc1cc(C(=O)Nc2ccc3c(c2)OCCO3)c(C)o1	-47	-113	12	-108	-113	-95
CCCOc1ccc2cc(-c3ccccn3)c(=O)oc2c1	60	77*	-16	-21	-55	-13
COc1cc(/C=N/n2c(COc3ccccc3)n[nH]c2=S)cc(OC)c1OC(C)=O	23	-3	.	-25	9	5
O=C(O)CCSc1nnc(-c2ccc3c(c2)OCO3)o1	34	67*	31	-3	17	15
CCCCNC(NCCCC)=C(S(=O)(=O)CC)S(=O)(=O)CC	-12	6	-13	-3	-6	1
O=C(Cn1ncc2c([nH]c3ccccc32)c1=O)N1CCN(c2ccccn2)CC1	18	26	.	11	-10	-26
Cc1cc(C)c2sc(N(CCCN(C)C)C(=O)c3ccc(S(=O)(=O)N4CCc5ccccc5C4)cc3)nc2c1	-28	30	54*	15	1	.
COc1ccc(C2=C(C=O)Cc3ccccc3O2)cc1	-9	98*	4	-4	8	-10
CCN1/C(=C/C=C/C=C/c2sc3ccccc3[n+]2CC)Sc2ccccc21	.	126*	.	33	-7	.
CC1(C)c2ccccc2N2CC(=O)N[C@@]21/C=C/C=C/c1ccccc1	-8	-5	-15	10	9	9
COc1cccc(-n2c(SCC(N)=O)nnc2-c2ccncc2)c1	-13	13	.	2	9	-3
CNC(=O)c1nnsc1S(=O)(=O)c1ccc(Cl)cc1	99*	-26	44	18	28	14
COc1cc(C)c(C(C)C)cc1S(=O)(=O)n1cnc(C)c1	28	64*	14	50	-72	-9
COc1ccc(C(=O)N/N=C/c2sc3ccccc3c2O)cc1	54	84*	.	.	.	17
COc1c(CC=C(C)C)cc(C2CC(=O)c3c(O)cc(O)cc3O2)cc1CC=C(C)C (stereo not drawn)	90*	-34	.	-17	-34	-5
COc1ccc2nc(C)cc(SCC(=O)N/N=C/c3cccc4ccccc34)c2c1	21	?	.	45	-13	10
CCOc1ccc(OCC(=O)Nc2cccc(S(=O)(=O)NC3=NCCC3)c2)cc1	-24	.	5	.	.	5
NC1=C(Br)C(=O)c2ccccc2C1=O	-1	65*	76	2	4	9
CCOC(=O)N1CCC(NC(=O)c2cc3c(-c4ccccc4F)nn(C)c3s2)CC1	44	-9	-12	-8	4	10
